Laboratory results as given in PubChem BioAssay AID1159580 (chemical genetic matrix, 2015).
“And” between values parts separate entries of the source, which are not always exact repeats. Equal values may be shown once. Screen size: about 5,500 compounds; about 2,000 (36%) were called active. Another 18% or so got no clear call; they are omitted. No stated cut-off is given here; in the data, active means normalized growth mostly below about 0.91 (no sharp cut-off); inconclusive means no clear call, values can overlap the other calls; inactive means mostly above about 0.92. The list shows a part of the results.

Assay: chemical genetic growth profiling, strain panel (AID 1159580);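 further: tested at 20 µM; growth read once vehicle control cultures reached saturation at 30 °C; 1 = growth at the plate median or of vehicle wells; lower values mean less growth of the strain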
Conditions: S. cerevisiae deletion strains, growth OD

Measured: normalized growth

COC(=O)C1=CO[C@@H](O[C@@H]2O[C@H](CO)[C@@H](O)[C@H](O)[C@H]2O)[C@@H]2[C@@H](C)[C@@H](O)C[C@H]12
inactive: locus YAL013W, strain DEP1, hits give low values 1 | locus YAL021C, strain ccr4, hits give low values 0.973 | locus YAL026C, strain drs2, hits give low values 1.01 | locus YAL030W, strain snc1, hits give low values 0.996 | locus YBL061C, strain skt5, hits give low values 0.999 | locus YBR009C, strain hhf1, hits give low values 0.998 | locus YBR021W, strain FUR4, hits give low values 1.02 | locus YBR023C, strain chs3, hits give low values 0.994 | locus YBR171W, strain sec66, hits give low values 1 | locus YBR229C, strain ROT2, hits give low values 1.01 | locus YBR231C, strain swc5, hits give low values 1.01 | locus YBR279W, strain paf1, hits give low values 0.989 | locus YCL011C, strain gbp2, hits give low values 0.997 | locus YCL016C, strain dcc1, hits give low values 0.979 | locus YCL029C, strain bik1, hits give low values 0.989 | locus YCL061C, strain MRC1, hits give low values 0.973 | locus YCL069W, strain vba3, hits give low values 0.999 | locus YCR088W, strain abp1, hits give low values 0.998 | locus YDL005C, strain med2, hits give low values 0.989 | locus YDL035C, strain GPR1, hits give low values 1.02 | locus YDL040C, strain nat1, hits give low values 1 | locus YDL074C, strain BRE1, hits give low values 1 | locus YDL101C, strain DUN1, hits give low values 0.996 | locus YDL134C, strain PPH21, hits give low values 1.08 | locus YDL185W, strain tfp1, hits give low values 0.967 | locus YDL192W, strain arf1, hits give low values 1 | locus YDR001C, strain nth1, hits give low values 1 | locus YDR069C, strain doa4, hits give low values 0.998 | locus YDR101C, strain arx1, hits give low values 0.977 | locus YDR137W, strain rgp1, hits give low values 1 | locus YDR150W, strain NUM1, hits give low values 0.993 | locus YDR159W, strain sac3, hits give low values 0.998 | locus YDR162C, strain NBP2, hits give low values 1.01 | locus YDR195W, strain ref2 0.989 | locus YDR297W, strain sur2, hits give low values 0.996 | locus YDR318W, strain mcm21, hits give low values 1.01 | locus YDR334W, strain swr1, hits give low values 1.01 | locus YDR335W, strain msn5, hits give low values 0.995 | locus YDR388W, hits give low values 0.995 | locus YDR392W, strain spt3, hits give low values 0.891 | locus YDR502C, strain sam2, hits give low values 1.01 | locus YEL003W, strain gim4, hits give low values 1.02 | locus YEL037C, strain rad23, hits give low values 1.01 | locus YEL061C, strain CIN8 (second series), hits give low values 1 | locus YEL061C, strain CIN8, hits give low values 1.01 | locus YER015W, strain faa2, hits give low values 0.995 | locus YER016W, strain bim1, hits give low values 0.999 | locus YER110C, hits give low values 0.976 | locus YER111C, strain swi4, hits give low values 0.991 | locus YER155C, strain BEM2 (second series), hits give low values 0.986 | locus YER155C, strain BEM2, hits give low values 0.997 | locus YER167W, strain BCK2, hits give low values 1 | locus YFR010W, strain ubp6, hits give low values 1 | locus YGL078C, strain dbp3, hits give low values 0.989 | locus YGL086W, strain mad1, hits give low values 0.943 | locus YGL167C, strain pmr1, hits give low values 1.01 | locus YGL173C, strain kem1, hits give low values 1.02 | locus YGL227W, strain vid30, hits give low values 0.994 | locus YGL240W, strain doc1, hits give low values 0.987 | locus YGL248W, strain PDE1, hits give low values 1.02 | locus YGL253W, strain hxk2, hits give low values 1.01 | locus YGR078C, strain PAC10, hits give low values 1 | locus YGR135W, strain pre9, hits give low values 1 | locus YGR229C, strain SMI1, hits give low values 1.03 | locus YGR252W, strain gcn5, hits give low values 1.14 | locus YHR013C, strain ard1, hits give low values 1.03 | locus YHR027C, strain rpn1, hits give low values 1 | locus YHR030C, strain SLT2, hits give low values 0.992 and 1.04 | locus YHR079C, strain IRE1 (second series), hits give low values 0.979 | locus YHR079C, strain IRE1, hits give low values 1.06 | locus YHR094C, strain hxt1, hits give low values 0.998 | locus YHR129C, strain ARP1, hits give low values 1 | locus YHR142W, strain chs7, hits give low values 1 | locus YHR200W, strain rpn10, hits give low values 0.979 | locus YIL066C, strain RNR3, hits give low values 1.01 | locus YIL073C, strain SPO22, hits give low values 0.986 | locus YIL125W, strain kgd1, hits give low values 0.985 | locus YIR030C, strain dcg1, hits give low values 0.996 | locus YJL092W, strain hpr5, hits give low values 1 | locus YJL095W, strain BCK1 (second series), hits give low values 1 | locus YJL095W, strain BCK1, hits give low values 1.04 and 1 | locus YJL115W, strain asf1, hits give low values 0.999 | locus YJL129C, strain trk1, hits give low values 0.986 | locus YJL134W, strain LCB3, hits give low values 1 | locus YJL154C, strain vps35, hits give low values 1.01 | locus YJL164C, strain tpk1, hits give low values 1 | locus YJL166W, strain qcr8, hits give low values 0.972 | locus YJL168C, strain set2, hits give low values 0.978 | locus YJL187C, strain SWE1 (second series), hits give low values 1 | locus YJL187C, strain SWE1, hits give low values 1 | locus YJR043C, strain POL32, hits give low values 1.01 | locus YJR066W, strain TOR1, hits give low values 1.01 | locus YJR075W, strain HOC1, hits give low values 0.995 | locus YKL009W, strain mrt4, hits give low values 1.01 | locus YKL068W, hits give low values 0.987 | locus YKL085W, strain MDH1 (second series), hits give low values 0.978 | locus YKL085W, strain MDH1, hits give low values 0.978 | locus YKL160W, strain elf1, hits give low values 0.961 | locus YKL190W, strain CNB1, hits give low values 1 | locus YKR001C, strain vps1, hits give low values 0.999 | locus YKR026C, strain gcn3, hits give low values 0.997 | locus YKR091W, strain srl3, hits give low values 0.992 | locus YLL001W, strain dnm1, hits give low values 0.973 | locus YLL026W, hits give low values 1 | locus YLL041C, strain sdh2, hits give low values 0.994 | locus YLR027C, strain aat2, hits give low values 0.994 | locus YLR039C, strain RIC1, hits give low values 1.05 | locus YLR058C, strain SHM2, hits give low values 1.01 | locus YLR102C, strain apc9, hits give low values 0.984 | locus YLR113W, strain HOG1, hits give low values 0.991 | locus YLR221C, strain rsa3, hits give low values 0.971 | locus YLR258W, strain gsy2, hits give low values 0.981 | locus YLR262C, strain YPT6 (second series), hits give low values 0.985 | locus YLR262C, strain YPT6, hits give low values 1.08 | locus YLR268W, strain sec22, hits give low values 0.968 | locus YLR320W, strain mms22, hits give low values 0.964 | locus YLR330W, strain CHS5, hits give low values 0.984 | locus YLR342W, strain FKS1 (second series), hits give low values 1.04 | locus YLR342W, strain FKS1, hits give low values 0.995 | locus YLR357W, strain rsc2, hits give low values 0.986 | locus YLR370C, strain arc18, hits give low values 0.992 | locus YLR371W, strain rom2, hits give low values 0.973 | locus YLR384C, strain iki3, hits give low values 1 | locus YLR418C, strain cdc73, hits give low values 1.04 | locus YML016C, strain PPZ1, hits give low values 0.997 | locus YML032C, strain rad52, hits give low values 1.03 | locus YML120C, strain ndi1, hits give low values 0.99 | locus YML124C, strain tub3, hits give low values 0.988 | locus YMR058W, strain fet3, hits give low values 1 | locus YMR078C, strain ctf18, hits give low values 0.954 | locus YMR125W, strain sto1, hits give low values 0.97 | locus YMR129W, hits give low values 1.01 | locus YMR205C, strain PFK2, hits give low values 0.952 | locus YMR223W, strain ubp8, hits give low values 1.01 | locus YMR231W, strain pep5, hits give low values 1 | locus YMR263W, strain SAP30, hits give low values 0.996 | locus YMR307W, strain GAS1, hits give low values 1.18 | locus YNL067W, strain RPL9B, hits give low values 1 | locus YNL071W, strain lat1, hits give low values 1 | locus YNL183C, strain NPR1, hits give low values 1 | locus YNL209W, strain ssb2, hits give low values 1 | locus YNL233W, strain BNI4, hits give low values 1 | locus YNL248C, strain rpa49, hits give low values 0.982 | locus YNL250W, strain rad50, hits give low values 0.939 | locus YNL271C, strain bni1, hits give low values 0.989 | locus YNL298W, strain CLA4, hits give low values 1 | locus YNL307C, strain MCK1, hits give low values 0.979 | locus YNL322C, strain KRE1 (second series), hits give low values 0.989 | locus YNR049C, strain mso1, hits give low values 0.997 | locus YNR052C, strain pop2, hits give low values 0.997 | locus YOL012C, strain htz1 1.13 | locus YOL147C, strain pex11, hits give low values 0.988 | locus YOR001W, strain rrp6, hits give low values 1 | locus YOR061W, strain CKA2, hits give low values 1.01 | locus YOR069W, strain VPS5, hits give low values 0.995 | locus YOR070C, strain gyp1, hits give low values 0.999 | locus YOR080W, strain dia2, hits give low values 0.997 | locus YOR083W, strain WHI5, hits give low values 0.958 | locus YOR106W, strain vam3, hits give low values 0.989 | locus YOR136W, strain idh2, hits give low values 0.991 | locus YOR144C, strain elg1, hits give low values 0.993 | locus YOR184W, strain ser1, hits give low values 1 | locus YOR231W, strain MKK1, hits give low values 1.03 | locus YOR265W, strain rbl2, hits give low values 0.999 | locus YOR270C, strain vph1, hits give low values 1.02 | locus YOR290C, strain snf2, hits give low values 0.98 | locus YOR316C, strain cot1, hits give low values 0.996 | locus YPL051W, strain arl3, hits give low values 0.977 | locus YPL055C, strain LGE1, hits give low values 1.01 | locus YPL078C, strain atp4, hits give low values 0.965 | locus YPL106C, strain sse1, hits give low values 0.948 | locus YPL240C, strain hsp82, hits give low values 0.996 | locus YPL256C, strain CLN2, hits give low values 1.05 | locus YPR119W, strain clb2, hits give low values 0.981 | locus YPR141C, strain kar3, hits give low values 0.977 | locus YPR163C, strain tif3, hits give low values 0.984 | locus YPR167C, strain met16, hits give low values 0.995 | strain wtn01, hits give low values 0.948
